TbPYK inhibitor – qHTS of Trypanosoma Brucei Inhibitors; 410,000 compounds, 0.12% hits; AID 624173, 2012; Potency, µM (doses to about 76.8 µM), most hits filed as inhibitors; pyruvate kinase (Trypanosoma brucei), Q57TT1; TbPYK enzyme, Kinase-Glo Plus ATP luminescence, 45 min; active = well fitted curve in the direction sought with a large enough effect; inconclusive = small, poorly fitted or top-dose-only effect, or another doubt; inactive = no such curve, though single readings can be large; an effect the other way counts as inactive or inconclusive; also: nearly all actives have a fitted effect of over 50% in size
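Activity of T. brucei pyruvate kinase was followed by Kinase-Glo Plus luminescence after the enzyme reacted 45 min at room temperature with 130 uM ADP (final) and substrate. Test compounds were added before ADP at multiple concentrations.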
RE007 growth inh – qHTS Assay for Inhibitors of the HIV-1 protein Vpr; AID 651644, 2012; S. pombe RE007 Vpr strain, BacTiter-Glo ATP luminescence, 24 h; Potency, µM (highest dose often 92.2 µM), hits mostly inhibitors; 360,000 compounds, 0.21% hits; active = well fitted falling curve with a large enough effect; inconclusive = small, poorly fitted or top-dose-only effect; inactive = no such curve, though single readings can be large or run the other way; also: nearly all actives have a fitted effect of over 50% in size
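Fission yeast strain RE007, carrying one chromosomally integrated HIV-1 vpr copy, was seeded at OD 0.01 in PMG+AL medium with 23 nL pinned compound. After 24 h at 30 °C and 99% humidity, viability was read by BacTiter-Glo luminescence.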
NS1 inh – qHTS Assay for Inhibitors of Influenza NS1 Protein Function; 270,000 compounds, 0.4% hits; AID 2326, 2010; Potency, µM (highest dose often 46.1 µM); also: actives are rising curves; nearly all actives have a fitted effect of over 50% in size
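OD600 was taken as the measure of yeast growth restored by compound in an NS1-expressing S. cerevisiae strain. Cells had been washed out of glucose medium and diluted 1:100 into galactose -URA medium, pH 6.0.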
LmPK inhibitor – qHTS Assay for Inhibitors of Leishmania Mexicana Pyruvate Kinase (LmPK); Potency, µM (titrated, usually from 57.5 µM), usual class: inhibitors; 290,000 compounds, 0.37% hits; purified LmPK, Kinase-Glo ATP luminescence, 1 h; active = well fitted curve in the direction sought with a large enough effect; inconclusive = small, poorly fitted or top-dose-only effect, or another doubt; inactive = no such curve, though single readings can be large; an effect the other way counts as inactive or inconclusive
Target sequence (Q27686 whole entry, looked up): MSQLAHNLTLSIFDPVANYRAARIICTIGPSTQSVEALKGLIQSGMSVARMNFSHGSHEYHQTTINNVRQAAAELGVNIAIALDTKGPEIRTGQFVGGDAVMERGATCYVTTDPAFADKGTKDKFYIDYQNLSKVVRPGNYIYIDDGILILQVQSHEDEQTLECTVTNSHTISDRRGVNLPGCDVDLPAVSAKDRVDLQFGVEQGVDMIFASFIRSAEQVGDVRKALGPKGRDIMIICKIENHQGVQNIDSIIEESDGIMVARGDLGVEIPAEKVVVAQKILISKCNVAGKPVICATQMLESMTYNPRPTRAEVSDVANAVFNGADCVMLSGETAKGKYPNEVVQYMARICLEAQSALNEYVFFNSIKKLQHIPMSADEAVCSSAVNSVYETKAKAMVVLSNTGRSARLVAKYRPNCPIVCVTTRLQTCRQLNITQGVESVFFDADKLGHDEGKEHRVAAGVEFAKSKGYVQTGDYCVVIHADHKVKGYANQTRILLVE
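Purified LmPK (0.1 nM) converted ADP (0.1 mM) to ATP with PEP (0.5 mM) in imidazole buffer pH 7.2 with KCl and MgCl2, 1 h at room temperature. ATP was read by Kinase-Glo luminescence; data normalized to uninhibited and no-enzyme controls.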
NS1 inh valid – Assay for Inhibitors of Influenza NS1 Protein Function: Hit Validation | shares compounds with NS1 inh | influenza NS1 function cell assay, 15-point titration | activity change, negative = inhibition, % at 32.9 µM | 1,400 tested, under 10 active | AID 492980, 2010
Flu PR8 replic – Assay for Inhibitors of Influenza NS1 Protein Function: Influenza virus replication assay in MDCK cells infected with virus A/PR/8/34. shares compounds with NS1 inh. MDCK infected influenza A/PR/8/34, virus titer TCID50; stronger effect = lower value. virus titer (log TCID50), log10 TCID50 at 5 µM. 95 compounds, 30% hits; call rule not given here
Large screens that a line does not name were inactive (follow-up assays come after a bar, where shown); ! = repeats disagree. In the library only some 0.77% were active in any assay of this set; here they are far more common. Unless noted, calls follow the shape of the full dose curve.

Cc1ccc(S(=O)(=O)Nc2ccccc2-c2ccccc2NS(=O)(=O)c2ccc(C)cc2)cc1	NS1 inh 10µM | NS1 inh valid inactive | Flu PR8 replic inactive
CCCn1c(N)c(N(CCOC)C(=O)c2c(CC)noc2C)c(=O)[nH]c1=O	none (no result: NS1 inh, LmPK inhibitor)
CC(=O)c1ccc(NC(=O)C(C)OC(=O)c2ccc(NS(=O)(=O)c3ccc(F)c(F)c3)cc2)cc1 (stereo unspecified)	NS1 inh 11µM | NS1 inh valid inactive
C[C@@H](C(=O)Nc1ccc2ccccc2c1)[C@H]1C[C@]1(C)[C@H](NC(=O)c1cccnc1)c1ccccc1	NS1 inh 14.1µM | NS1 inh valid inactive | Flu PR8 replic inactive
Cc1ccc(F)cc1CNC(=O)C1CCC(=O)N(C2CC2)C1 (stereo unspecified)	none
COc1ccc(CNC(=O)CCCCCn2c(SCC#N)nc3cc4c(cc3c2=O)OCO4)cc1	NS1 inh 11µM | NS1 inh valid inactive
CC(C)C[C@H](NC(=O)[C@H](Cc1ccccc1)NC(=O)c1cnccn1)B(O)O	none (no result: RE007 growth inh, NS1 inh, LmPK inhibitor)
O=C(Nc1ccc2c(c1)OCCO2)C(c1ccccc1)n1c(=O)c(-c2cc3ccccc3[nH]2)nc2ccccc21 (stereo unspecified)	none (no result: TbPYK inhibitor, NS1 inh, LmPK inhibitor)
CCCCCCc1nc2ccccc2c(=O)n1NC(=O)c1c(O)c2c(n(CC(C)C)c1=O)CCCC2	NS1 inh 0.4µM | NS1 inh valid inactive
CC1C(=O)N(c2ccc(S(=O)(=O)N(C)C)cc2)C1(/C=C/c1ccccc1)C(=O)NC1CCCC1 (stereo unspecified)	NS1 inh 8.9µM | NS1 inh valid inactive
Cc1ccc(NC(=O)Nc2nnc(SCC(=O)N3CCC(C)CC3)s2)cc1	none (no result: RE007 growth inh, NS1 inh, LmPK inhibitor)
O=C(CCc1ccc(O)cc1)c1c(O)cc(O)cc1O	NS1 inh 13µM! | NS1 inh valid inactive
CCc1ccc(CCN2CCCCC2)nc1	none (no result: TbPYK inhibitor, RE007 growth inh, LmPK inhibitor)
COC(=O)c1ccc(Sc2ccccc2NS(=O)(=O)c2ccc(C)cc2)nc1	NS1 inh inconclusive | NS1 inh valid inconclusive
Cc1ccc(S(=O)(=O)Nc2ccccc2C=O)cc1	none (no result: TbPYK inhibitor, RE007 growth inh, LmPK inhibitor)
Cn1cccc1Cc1nnc(SCC(=O)Nc2ccccc2F)n1CCc1ccccc1	NS1 inh 7.08µM | NS1 inh valid inactive
COc1ccccc1NS(=O)(=O)c1cc(N/C(=N/S(=O)(=O)c2ccccc2)c2ccc(F)cc2)ccc1Cl	none (no result: NS1 inh, LmPK inhibitor)
Oc1cccc(-c2c3nc(c(-c4cccc(O)c4)c4ccc([nH]4)c(-c4cccc(O)c4)c4nc(c(-c5cccc(O)c5)c5ccc2[nH]5)CC4)C=C3)c1	none (no result: RE007 growth inh, NS1 inh, LmPK inhibitor)
O=C(Nc1ccccc1C(=O)O)c1cccc(NS(=O)(=O)c2ccc(Br)cc2)c1	NS1 inh 7.94µM | NS1 inh valid inactive
COc1cc(/C=N/n2c(-c3ccc4c(c3)NC(=O)CO4)csc2=Nc2cccc(C)c2)ccc1O	NS1 inh 11.2µM | NS1 inh valid inactive | Flu PR8 replic inactive
O=C(NC1CC1)c1ccc(CS(=O)(=O)c2c(Cl)cccc2Cl)o1	NS1 inh 4.47µM | NS1 inh valid inactive
CCCC1=[N+](CC)CCn2c(C)ccc21	none
c1ccc(-n2c(SCC3CCCCO3)nnc2-c2cccs2)cc1 (stereo unspecified)	NS1 inh inconclusive | NS1 inh valid inconclusive
c1ccc2[nH]c(-c3cscn3)nc2c1	LmPK inhibitor inconclusive
C/C(=N\O)c1cccc[n+]1Cc1ccccc1	none (no result: TbPYK inhibitor, RE007 growth inh, LmPK inhibitor)
Cn1c(=O)[nH]c(=O)c2c1nc(Br)n2Cc1cccc(Br)c1	none
O=C1CSC(=S)N1/N=C/c1cccnc1	NS1 inh 1.12µM | NS1 inh valid inactive
COc1ccccc1NS(=O)(=O)c1ccc(N/N=C/c2c(C)nn(-c3ccccc3)c2N2CCCC2)c([N+](=O)[O-])c1	none
CCc1cc2c(-c3ccccc3)cc(=O)oc2cc1OC(C)C(=O)O (stereo unspecified)	NS1 inh 10µM | NS1 inh valid inactive
O=C1/C(=C/c2cccnc2)Oc2cc(OS(=O)(=O)c3ccccc3)ccc21	NS1 inh inconclusive

Assay outcomes as filed in PubChem BioAssay.
